# Data: PubChem BioAssay
# Results filed as inconclusive are left out. Active and inactive are the calls of the source. Unless noted, cut-off not given; nearly all actives show AC50 up to about 26 µM.
# Tests used:
# [1] = growth inhibition of DIPG glioma cells, dose response, cell-based, SU-DIPG-XVII, MIPE5.0, CellTiter-Glo, qHTS (AID 1347060); details: SU-DIPG-XVII viability, CellTiter-Glo ATP luminescence;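 on AC50: cells exposed to compound for 48 hours before viability readout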
# [2] = growth inhibition of DIPG glioma cells, dose response, cell-based, SU-DIPG-XIII, MIPE4.0, CellTiter-Glo, qHTS (AID 1347061; cut-off not given, nearly all actives have AC50 up to about 37 µM;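 further: cells exposed to compound for 48 hours before readout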); details: SU-DIPG-XIII viability, CellTiter-Glo ATP luminescence
# [3] = growth inhibition of DIPG glioma cells, dose response, cell-based, SU-DIPG-IV, MIPE4.0, CellTiter-Glo, qHTS (AID 1347063; cut-off not given, nearly all actives have AC50 up to about 30 µM;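 further: compound exposure lasted 48 hours before the viability readout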); details: SU-DIPG-IV viability, CellTiter-Glo ATP luminescence
# [4] = viability loss in pontine glioma line – cell-based, SU-DIPG-XXV, MIPE5.0, CellTiter-Glo, qHTS, dose response (AID 1347065); details: CellTiter-Glo ATP luminescence;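 further: cells exposed to compound for 48 hours before ATP readout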
# [5] = SU-DIPG-VI glioma cell viability, MIPE4.0 library, CellTiter-Glo luminescence, qHTS (AID 1347066; cut-off not given, nearly all actives have AC50 up to about 30 µM;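 further: cells exposed to compound for 48 hours before readout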); details: CellTiter-Glo ATP luminescence
# [6] = JHH-DIPG-1 glioma cell viability, MIPE5.0 library, CellTiter-Glo luminescence, qHTS (AID 1347067); details: JHH-DIPG-1 glioma viability, CellTiter-Glo ATP luminescence;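 further: cells exposed to compound for 48 hours before readout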
# [7] = reducers of polyQ inclusions in PC12 cells, cell-based, NGF-treated PC12, GFPQ80 (AID 1614); details: PC12 NGF-treated GFP-polyQ80 inclusion reduction;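 further: lower means fewer inclusions and 0 means no inclusions at all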
# [8] = hESC survival regulators, cell-based (AID 493140; call rule not given here;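 further: cells exposed to compounds for four days before counting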); details: human embryonic stem cell survival screen; stronger effect = higher value
# [9] = growth inhibition of DIPG glioma cells, dose response, cell-based, JHH-DIPG-1, MIPE4.0, CellTiter-Glo, qHTS (AID 1347062; cut-off not given, nearly all actives have AC50 up to about 27 µM;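 on AC50: cells exposed to compound for two days before readout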); details: JHH-DIPG-1 viability, CellTiter-Glo ATP luminescence
# [10] = SU-DIPG-XXV glioma cell viability, MIPE5.0 library, qHTS (AID 1347068; cut-off not given, nearly all actives have IC50 up to about 30 µM)
# [11] = system: Hepatitis C virus NS3 helicase; assay: HCV NS3 helicase inhibitors, primary screen, biochemical, fluorescence polarization, LOPAC1280 library (AID 687035; in the data active means inhibition above about 37%); details: Purified HCV NS3 helicase, Cy5-dT15 ssDNA binding fluorescence polarization; stronger effect = higher value; concentration not given here
# [12] = Cy5 fluorescence quenching or enhancement artefacts, artefact control for HCV NS3 helicase inhibitor project, biochemical, LOPAC1280 (AID 687037; call rule not given here); details: Cy5-DNA-NS3h complex fluorescence interference counterscreen
# [13] = phospholipid biosynthesis inhibitors in animal cells, primary screen, cell-based, LOPAC library, screen 4 (AID 1347384; call rule not given here); details: phospholipid biosynthesis inhibition screen, at 10 µM
compound,measurement,setting,value
Oc1c(Cl)cc(Cl)c2cccnc12,AC50,[1],16.6 µM (active)
same,AC50,[2],18.7 µM (active)
same,AC50,[3],26.4 µM (active)
same,AC50,[4],26.3 µM (active)
same,AC50,[5],18.7 µM (active)
same,AC50,[6],2.95 µM (active)
O=C(O)c1cc(=O)c2c(OCC(O)COc3cccc4oc(C(=O)O)cc(=O)c34)cccc2o1,inclusion score,[7],1
same,survival,[8],1.67 (inactive)
same,outcome,[1],inactive
same,outcome,[2],inactive
same,outcome,[9],inactive
same,outcome,[3],inactive
same,outcome,[5],inactive
same,outcome,[6],inactive
same,outcome,[10],inactive
CC(C)C(=O)Nc1ccc([N+](=O)[O-])c(C(F)(F)F)c1,survival,[8],18.4 (inactive)
same,inhibition,[11],-1% (inactive)
same,fluorescence ratio (interference),[12],1 (inactive)
same,outcome,[1],inactive
same,outcome,[2],inactive
same,AC50,[9],18.7 µM (active)
same,outcome,[5],inactive
same,outcome,[6],inactive
same,outcome,[10],inactive
same,outcome,[13],inactive
CC(C[N+](C)(C)C)OC(N)=O (stereo not drawn),inclusion score,[7],2
same,survival,[8],18.5 (inactive)
same,inhibition,[11],-2% (inactive)
same,fluorescence ratio (interference),[12],1 (inactive)
same,outcome,[1],inactive
same,outcome,[2],inactive
same,outcome,[9],inactive
same,outcome,[5],inactive
same,outcome,[6],inactive
same,outcome,[10],inactive
same,outcome,[13],inactive
CC12CC3CC(C)(C1)CC(N)(C3)C2,inclusion score,[7],2
same,survival,[8],11.7 (inactive)
same,inhibition,[11],-2% (inactive)
same,fluorescence ratio (interference),[12],1 (inactive)
same,AC50,[9],3.32 µM (active)
same,outcome,[4],inactive
same,outcome,[5],inactive
same,outcome,[6],inactive
same,outcome,[10],inactive
same,outcome,[13],inactive
N[C@@H]1CONC1=O,inclusion score,[7],2
same,survival,[8],4.33 (inactive)
same,inhibition,[11],-2% (inactive)
same,fluorescence ratio (interference),[12],0.9 (inactive)
same,outcome,[1],inactive
same,outcome,[2],inactive
same,outcome,[9],inactive
same,outcome,[3],inactive
same,outcome,[4],inactive
same,outcome,[5],inactive
same,outcome,[6],inactive
same,outcome,[10],inactive
same,outcome,[13],inactive
CCc1cc(C(N)=S)ccn1,inclusion score,[7],2
same,survival,[8],9.25 (inactive)
same,outcome,[1],inactive
same,outcome,[2],inactive
same,outcome,[9],inactive
same,outcome,[3],inactive
same,outcome,[4],inactive
same,outcome,[5],inactive
same,outcome,[6],inactive
same,outcome,[10],inactive
NNC(=O)c1ccncc1,inclusion score,[7],2
same,survival,[8],30.9 (inactive)
same,outcome,[1],inactive
same,outcome,[2],inactive
same,outcome,[9],inactive
same,outcome,[3],inactive
same,outcome,[4],inactive
same,outcome,[5],inactive
same,outcome,[6],inactive
same,outcome,[10],inactive
CN=C(NC#N)NCCSCc1nc[nH]c1C,inclusion score,[7],2
same,inhibition,[11],0% (inactive)
same,fluorescence ratio (interference),[12],1 (inactive)
same,outcome,[13],inactive
NCCc1ccc(O)c(O)c1,inclusion score,[7],2
same,inhibition,[11],-4% (inactive)
same,fluorescence ratio (interference),[12],1 (inactive)
same,outcome,[1],inactive
same,outcome,[2],inactive
same,outcome,[3],inactive
same,outcome,[5],inactive
same,outcome,[6],inactive
same,outcome,[10],inactive
same,outcome,[13],inactive
